# AmpC no deterg – qHTS Inhibitors of AmpC Beta-Lactamase (assay without detergent). P00811. 330,000 tested, 0.52% active. AmpC nitrocefin hydrolysis, absorbance 480 nm, 0.0001% Triton. Potency, µM (series often up to 57.1 µM), most hits filed as inhibitors; note: nearly all actives have a fitted effect of over 20% in size
# Target sequence (P00811 whole entry, looked up): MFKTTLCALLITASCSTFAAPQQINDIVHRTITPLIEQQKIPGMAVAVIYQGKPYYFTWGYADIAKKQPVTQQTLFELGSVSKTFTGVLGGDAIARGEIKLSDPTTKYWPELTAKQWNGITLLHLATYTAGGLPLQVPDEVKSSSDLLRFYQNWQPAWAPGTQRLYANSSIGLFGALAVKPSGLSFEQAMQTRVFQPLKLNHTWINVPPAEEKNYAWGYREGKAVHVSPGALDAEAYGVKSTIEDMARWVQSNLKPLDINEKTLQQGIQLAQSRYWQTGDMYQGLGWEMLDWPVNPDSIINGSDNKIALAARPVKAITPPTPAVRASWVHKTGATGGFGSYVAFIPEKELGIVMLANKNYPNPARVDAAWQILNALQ
#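 AmpC (5.3 nM in the dispensed reagent) in 20 mM phosphate pH 7.0 with 0.01% (detergent screen) or 0.0001% Triton X-100 was preincubated with compounds for 15 min at room temperature. Nitrocefin was then added from an 800 uM solution, and hydrolysis was followed at 480 nm.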
# AmpC inh detg – qHTS Inhibitors of AmpC Beta-Lactamase (assay with detergent) | P00811 | AmpC hydrolysis of nitrocefin, absorbance 480 nm, 0.01% Triton | Potency, µM (series often up to 114 µM), actives largely listed as inhibitors | 370,000 tested, 0.041% active; note: nearly all actives have a fitted effect of over 25% in size
#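 20 mM phosphate pH 7.0 + 0.01% (detergent screen) or 0.0001% Triton X-100; 5.3 nM AmpC reagent; cpd preinc 15 min RT; nitrocefin (800 uM stock) to start; A480 q20 s × 4 min; Activity was normalised to no-enzyme and no-compound control wells.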
# SARS PLpro yeast – qHTS of Yeast-based Assay for SARS-CoV PLP; S. cerevisiae expressing SARS-CoV PLpro, growth rescue; Potency, µM (titrated, usually from 32.9 µM), hits mostly activators; 330,000 tested, 0.19% active; AID 485353, 2010; calls by dose curve; note: nearly all actives have a fitted effect of over 55% in size
# NS1 function inh – qHTS Assay for Inhibitors of Influenza NS1 Protein Function. AID 2326, 2010. Potency, µM (top dose mostly 46.1 µM). 270,000 tested, 0.4% active; calls by dose curve; note: actives are rising curves; nearly all actives have a fitted effect of over 50% in size
#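 Recovery from NS1-induced slow growth read by OD600 in budding yeast switched to galactose assay medium (pH 6.0, -URA) at 1:100 dilution. Compound 23 nl per well; the matching strain lacking NS1 serves as control.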
# Giardia FBPA inh – qHTS Assay for Inhibitors of Fructose-1,6-bisphosphate Aldolase from Giardia Lamblia; 290,000 tested, 0.71% active; purified Giardia FBPA; Potency, µM (top dose mostly 59.6 µM), usual class: inhibitors; A8B2U2; AID 2451, 2010; note: nearly all actives have a fitted effect of over 55% in size
# Target sequence (A8B2U2 whole entry, looked up): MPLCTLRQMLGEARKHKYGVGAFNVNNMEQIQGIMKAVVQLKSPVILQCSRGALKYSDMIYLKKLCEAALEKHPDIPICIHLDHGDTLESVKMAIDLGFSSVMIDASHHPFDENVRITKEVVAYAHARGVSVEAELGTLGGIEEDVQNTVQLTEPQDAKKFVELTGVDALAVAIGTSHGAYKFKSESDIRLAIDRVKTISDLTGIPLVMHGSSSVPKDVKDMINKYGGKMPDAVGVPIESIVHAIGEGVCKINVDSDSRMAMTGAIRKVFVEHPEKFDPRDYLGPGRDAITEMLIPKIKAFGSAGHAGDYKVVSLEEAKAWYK
#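 40 nM FBPA preincubated 10 min at RT with compound (up to 57.5 uM final), then substrate plus GAPDH/TPI/NAD/arsenate coupling and diaphorase/resazurin added. Fluorescence read after 20 min at RT, 525/598 nm.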
# A number is an active result; i = inactive; ? = inconclusive; nt = no result given; [ ] = another dose, or the depositor's remark. Most compounds without a hit are left out; they make up all but 1.4% or so of the library. Unless noted, calls come from the whole dose curve; as a rule, active = well fitted curve in the direction sought with a large enough effect; inconclusive = small, poorly fitted or top-dose-only effect, or another doubt; inactive = no such curve, though single readings can be large; an effect the other way counts as inactive or inconclusive.
SMILES,AmpC no deterg,AmpC inh detg,SARS PLpro yeast,NS1 function inh,Giardia FBPA inh
CCC(C)NC(=O)c1cc2cc3ccc(OC)cc3nc2s1 (stereo not given),i,i,i,i,i
O=C(c1nnsc1S(=O)c1ccc(Cl)cc1)N1CCOCC1 (stereo not given),i,?,i,nt,i
Cc1cc2oc(=O)cc(CSc3nc(N)cc(N)n3)c2cc1C(C)C,2.8µM,i,i,i,i
Cc1onc(-c2ccccc2)c1C(=O)Nc1cccc(C#N)c1,11µM,i,i,i,i
O=C(N/N=C/c1cccc(O)c1)c1ccc(NC(=O)c2cccc([N+](=O)[O-])c2)cc1,i,i,i,nt,i
COc1ccccc1NC(=O)c1nn(-c2ccc(Cl)cc2)ccc1=O,i,i,i,i,i
CCCCn1c(CN2CCN(c3ccc(OC)cc3)CC2)nc2c1c(=O)[nH]c(=O)n2C,nt,i,nt,nt,nt
O=C(CSc1n[nH]c(-c2ccc(S(=O)(=O)N3CCCCC3)cc2)n1)Nc1nccs1,14µM,?,i,i,i
C/C(=N\NC(=S)Nc1ccc(F)cc1)c1ccc2c(c1)OCCO2,20µM,i,i,i,i
CCOc1ccccc1OCCCC(=O)NNC(=O)c1cc(C)oc1C,i,i,i,nt,nt
COc1ccc(Cl)cc1NC(=O)COc1ccc(S(=O)(=O)N2CCOCC2)cc1C,i,28µM,i,i,i
O=C1/C(=C\c2cc([N+](=O)[O-])ccc2O)SC(=S)N1Cc1ccc(Cl)cc1,3.5µM,i,i,i,i
CCOc1ccc(NS(=O)(=O)c2ccc(C(=O)N(C)CCc3ccc(OC)c(OC)c3)cc2)cc1,i,i,i,i,i
CCCCc1ccc(-c2ccc(Br)cc2)nc1,i,i,i,i,i
CCn1c(=S)sc2c(=O)n(CC(=O)Nc3ccc(Cl)cc3)c(C)nc21,7.1µM,i,i,i,i
CCOC(=O)Cn1nc(-c2ccc(Cl)cc2)cc1N,i,i,i,i,i
Cc1cc(C(=O)N/N=C/c2ccccn2)n[nH]1,i,i,i,i,?
Cc1ccc(S(=O)(=O)ON2C(=O)c3cccc4cccc(c34)C2=O)cc1,i,?,i,i,i
Cc1ccc(C(=O)Nc2ncc(Cc3ccc(F)cc3)s2)o1,32µM,?,i,i,i
CCOC(=O)/C=c1\s/c(=C\c2ccc(-c3ccccc3)cc2)c(=O)n1CC(=O)NCc1ccc2c(c1)OCO2,?,i,i,11µM,i
O=C(COC(=O)CCc1nc2ccccc2c(=O)[nH]1)Nc1ccc(Cl)cn1,i,i,i,i,i
O=C(Cn1cc2c(n1)CCCCC2)NCCCN1CCOCC1,45µM,?,?,i,i
COc1ccc(NC(=O)CN(C)CC(=O)N(CC(C)C)c2c(N)n(CC(C)C)c(=O)[nH]c2=O)cc1,i,nt,i,nt,nt
CCOC(=O)c1cnc(Cc2ccccc2)[nH]c1=O,i,?,i,i,?
Cc1ccccc1NN=Nc1nc2c([nH]1)c(=O)n(C)c(=O)n2C,i,?,i,i,i
SMILES,AmpC no deterg,AmpC inh detg,SARS PLpro yeast,NS1 function inh,Giardia FBPA inh
CCn1ncc(Cl)c1C(=O)NC(C)c1ccccc1 (stereo not given),0.35µM,i,i,i,i
C=CCNC(=O)COc1ccc(S(=O)(=O)Nc2ccc(OCC)cc2)cc1,i,i,i,i,i
CC(OC(=O)COc1ccc(Nc2ccccc2)cc1)C(=O)N(C)c1ccccc1 (stereo not given),40µM,i,i,nt,nt
CCC(=O)N(CC)C1=C(O)c2ccccc2C(=O)C1=O,i,i,i,i,7.9µM
CCCCc1ccc(C(=O)O)nc1,i,?,nt,i,16µM
CCOC(=O)c1cc(NC(=O)Nc2cc(C)ccn2)c(C)nc1C,i[11.4 µM],?,i,nt,i
COC(=O)c1cc([N+](=O)[O-])c(-n2ccnc2)c([N+](=O)[O-])c1,i,?,i,i,i
COc1ccc(C2/C=C\CN(S(=O)(=O)/C=C/c3ccccc3)CC(=O)N2Cc2ccc(F)cc2)cc1 (stereo not given),i,i,i,?,i
Cc1ccc(C)c(Oc2ccc(S(=O)(=O)N3CCN(C)CC3)cn2)c1,i,i,i,nt,nt
Cc1cc(C)cc(NC(=O)Cn2cc3c(n2)CCCCC3)c1,i,i,i,i,i
Cc1ccc(NC2=C(NC(=O)c3ccccc3)C(=O)c3ccccc3C2=O)cc1Cl,20µM,i,i,i,?
COC(=O)CCCC1=CC2=CC(=O)C(C)(OC(=O)c3cccs3)C(=O)C2=CN1CCc1c[nH]c2ccccc12 (stereo not given),i,i,i,i,0.45µM
Cc1cccc(/C=C(\C(=O)O)c2ccc(S(=O)(=O)N3CCCC3)s2)c1,32µM,nt,i,nt,nt
N#CC1=C(N)Oc2cc(N)ccc2C1c1ccc(Cl)cc1 (stereo not given),11.2µM,i,i,i,i
CC(=O)Nc1sc(/C(C#N)=C/c2ccc(Cl)c(Cl)c2)nc1-c1ccc(C)cc1,4.5µM,i,i,i,i
CCN(CC)CCN(Cc1cc2cc3c(cc2[nH]c1=O)OCO3)C(=S)NCC1CCCO1 (stereo not given),i,i,i,i,i
CC(C)c1nc2oc3c(N4CCNCC4)ncnc3c2c2c1CCC2,nt,nt,nt,3.2µM,nt
Cc1ccc(C(=O)CSc2nc(C)cc(=O)[nH]2)cc1,i,i,i,i,nt
O=C1NC(=O)N(c2ccc(Cl)cc2)C(=O)/C1=C\c1ccc(Sc2nc3ccccc3[nH]2)o1,18µM,i,i,i,i
CC(=O)Nc1ccc(S(=O)(=O)Nc2cccc3cccnc23)cc1,i,i,i,i,i
Cc1ccc(NC(=O)c2cc(C(=O)c3cc(Cl)ccc3O)cn(-c3ccc(C)cc3)c2=O)cc1,3.2µM,i,?,i,i
CCCc1nnc(NC(=O)c2c(O)c3cccc4c3n(c2=O)CC4)s1,i,i,i,i,i
COc1cc(CN2CCCN(C)CC2)cc([N+](=O)[O-])c1O,i,i,i,i,?
CCOc1ccc(NC(=O)CNS(=O)(=O)c2ccc(Br)s2)cc1,nt,i,nt,nt,nt
CCCN1C(=O)c2cc(C(=O)Nc3ccccc3OC)ccc2C1Nc1ccccc1OC (stereo not given),i,i,i,i,i
SMILES,AmpC no deterg,AmpC inh detg,SARS PLpro yeast,NS1 function inh,Giardia FBPA inh
O=C(CSc1nnc(SCc2cccc3ccccc23)s1)c1ccc2c(c1)OCO2,25µM,i,i,i,i
CC(=Nc1ccccc1N)c1c(C)cc(=O)n(O)c1O,nt,nt,nt,nt,16µM
N#CC1=C(N)Oc2cc(N)ccc2C1c1ccccc1Cl (stereo not given),i,?,i,i,i
CC1=C(C(=O)N(C)C)C(c2cccs2)NC(=O)N1 (stereo not given),i,i,i,i,i
COc1ccc2[nH]cc(CCn3ccc(O)c(C/C=C/c4ccccc4)c3=O)c2c1,16µM,i,i,?,i
CCN(CC)S(=O)(=O)c1ccc(O)c(NC(=O)c2ccc(N3CCOCC3)c([N+](=O)[O-])c2)c1,20µM,i,i,i,i
CNC(=O)/C(=C/c1ccc2c(c1)OCO2)NC(=O)c1ccc(Br)cc1,i,?,i,i,i
